Experimental findings from PubChem BioAssay (NCI) are described below.

Test systems include T-47D breast; MDA-MB-435 melanoma; SW-620 colon; MCF7 breast; HCT-116 colon; HCC-2998 colon; KM12 colon; BT-549 breast.
Common to all, as to assay: NCI-60 one-dose screen, 48 h (100 = growth as untreated, 0 = no growth, -100 = all killed)
What all share (conditions): 10 µM unless noted

This is part of a sample that, as a whole, favours compounds with a hit. Of some 83,000 tested, about 20% had one in any assay.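 Interpretation: 100, growth as untreated; towards 0, rising growth inhibition; 0, no net growth; 0 to -100, cell death. Compounds scoring below 10 were considered active.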 Unmarked numbers belong to inactive results. Active and inactive are the calls of the source.

For `COc1ccc(/C(=C/c2cc(OC)c(OC)c(OC)c2)[N+](=O)[O-])cc1`, the growth was 6.27% (active) with T-47D breast; 7.21% (active) with MDA-MB-435 melanoma; -31% (active) in the assay on SW-620 colon; 1.7% (active) in the assay on MCF7 breast; 11.8% in the assay with HCT-116 colon; 91.5% with HCC-2998 colon. Further, the growth in the assay on KM12 colon was 15.5%.

Regarding `Oc1ccccc1/C=N/c1ccccn1`, the growth in the assay on T-47D breast was 95.9%; in the assay with MDA-MB-435 melanoma it was 122%; in the assay with SW-620 colon it was 107%; with MCF7 breast, 97.7%; in the assay on HCT-116 colon it was 103%; in the assay on HCC-2998 colon, -94.1% (active). For the same compound, the growth in the assay on KM12 colon was 113%.

As to `COc1ccc(N)c(S)c1`, the growth with T-47D breast is 89.5%; with MDA-MB-435 melanoma, 106%; in the assay on SW-620 colon, 93.6%; in the assay on MCF7 breast, 94.4%; with HCT-116 colon, 92.5%; with HCC-2998 colon, 103%. The growth in the assay on KM12 colon was 105%.

Consider `CCOC(=O)C1CSC(C)(C(=O)OCC)N1` (stereo not drawn), for which the growth with T-47D breast is 99.8%; in the assay with MDA-MB-435 melanoma, 103%; in the assay with SW-620 colon, 104%; in the assay on MCF7 breast, 93.4%; in the assay with HCT-116 colon, 96.6%; in the assay with HCC-2998 colon, 101%. Further, the growth in the assay on KM12 colon is 107%.

With `CCC1(C(N)=O)CC2C=CC1CC2` (stereo not drawn), the growth was 101% in the assay with T-47D breast; 121% with MDA-MB-435 melanoma; 98% with MCF7 breast; 107% in the assay with HCT-116 colon; -100% (active) in the assay on HCC-2998 colon; 117% in the assay with KM12 colon.

Take `COc1ccccc1P(c1ccccc1OC)c1ccccc1OC`: the growth with T-47D breast is 87.6%; in the assay with MDA-MB-435 melanoma it was 115%; in the assay with SW-620 colon, 103%; in the assay with MCF7 breast, 95.9%; in the assay on HCT-116 colon, 94.2%; in the assay with HCC-2998 colon it was -97.4% (active). For the same compound, the growth with KM12 colon is 86.4%.

Consider `NC(=O)C1=C[C@H]2[C@H]3C=C[C@@]2(O)C(=O)O[C@@H]3O1`, for which the growth in the assay on T-47D breast was 38.2%; in the assay on BT-549 breast, 64.2%; in the assay with MDA-MB-435 melanoma, 36.9%; in the assay on MCF7 breast, 21.6%; in the assay on HCT-116 colon, 18.4%; in the assay on HCC-2998 colon it was 91.6%. Besides, in the assay with KM12 colon, the growth was 84.9%.

As for `c1nc(SC2=NCCN2)c2[nH]cnc2n1`, the growth was 21.8% in the assay on T-47D breast; 24% in the assay on MDA-MB-435 melanoma; 58.5% with SW-620 colon; 14% with MCF7 breast; 37% in the assay on HCT-116 colon; 32.8% with HCC-2998 colon. Also, the growth in the assay with KM12 colon is 47.2%.

Take `COc1ccc(OCC(O)CN2CCN(c3ccc(Cl)cc3)CC2)cc1` (stereo not drawn): the growth is 78% in the assay on T-47D breast; 106% in the assay on MDA-MB-435 melanoma; 101% in the assay with SW-620 colon; 89.2% in the assay on MCF7 breast; 91.5% in the assay with HCT-116 colon; -94.4% (active) in the assay with HCC-2998 colon. Further, the growth with KM12 colon is 98.9%.

As to `CCOC(=O)c1cnc2c(OC)ccc(OC)c2c1Cl`, the growth in the assay with T-47D breast is 116%; in the assay with MDA-MB-435 melanoma it was 104%; in the assay on SW-620 colon, 107%; in the assay with MCF7 breast, 108%; in the assay on HCT-116 colon, 108%; in the assay on HCC-2998 colon, 117%. For the same compound, in the assay with KM12 colon, the growth was 101%.

On to `Cc1ccc2c(c1)Nc1ccc(C)cc1C2(C)C`, for which the growth in the assay on T-47D breast was 80.6%; in the assay with MDA-MB-435 melanoma, 98.3%; in the assay on SW-620 colon, 103%; with MCF7 breast, 86.9%; in the assay on HCT-116 colon it was 89.3%; in the assay with HCC-2998 colon, 104%. Besides, in the assay on KM12 colon, the growth is 110%.

Turning to `Oc1ccc(Cl)cc1Sc1cc(Cl)ccc1O`, the growth was 75.8% with T-47D breast; 103% in the assay with SW-620 colon; 91.3% with MCF7 breast; 86.9% with HCT-116 colon; 106% in the assay on HCC-2998 colon; 106% in the assay with KM12 colon.

Regarding `CCCCCCCCCCCC(=O)OCCNC(=O)C[n+]1ccccc1`, the growth is 95.3% with T-47D breast; 116% with SW-620 colon; 97.9% with MCF7 breast; 103% in the assay with HCT-116 colon; 111% with HCC-2998 colon; 110% in the assay with KM12 colon.

Consider `CC(=S)Nc1ccccc1`, for which the growth is 100% in the assay with T-47D breast; 99.4% with MDA-MB-435 melanoma; 96.8% in the assay on SW-620 colon; 95% in the assay with MCF7 breast; 104% in the assay on HCT-116 colon; 105% in the assay on HCC-2998 colon. For the same compound, in the assay with KM12 colon, the growth is 106%.

As for `O=C1OC(=O)C2C3CC(c4ccccc43)C12` (stereo not drawn), the growth was 103% with T-47D breast; 104% in the assay on MDA-MB-435 melanoma; 101% with SW-620 colon; 97.7% in the assay with MCF7 breast; 89.2% in the assay on HCT-116 colon; 106% with HCC-2998 colon. Besides, the growth with KM12 colon is 105%.

Turning to `NN=C(c1ccc(Cl)cc1)c1ccc(Cl)cc1`, the growth in the assay with T-47D breast is 108%; in the assay on MDA-MB-435 melanoma, 97.1%; in the assay with SW-620 colon, 101%; in the assay with MCF7 breast it was 99.6%; with HCT-116 colon it was 98.4%; in the assay on HCC-2998 colon it was 96%. In addition, in the assay with KM12 colon, the growth was 92.9%.

In the case of `Oc1ccc(O)c(-[n+]2ccccc2)c1`, the growth was 110% in the assay on T-47D breast; 109% in the assay with MDA-MB-435 melanoma; 96.9% in the assay on SW-620 colon; 102% in the assay with MCF7 breast; 93.3% in the assay with HCT-116 colon; 102% in the assay on HCC-2998 colon. Also, the growth in the assay on KM12 colon is 107%.

Take `O=[N+]([O-])c1cccc2cc(S(=O)(=O)O)ccc12`: the growth is 98.9% in the assay on T-47D breast; 110% with MDA-MB-435 melanoma; 99.9% with SW-620 colon; 97.2% with MCF7 breast; 97.6% in the assay with HCT-116 colon; 100% with HCC-2998 colon. Further, the growth in the assay with KM12 colon is 108%.

In the case of `CC/C(=C(\CC)c1ccc(OCCN(CC)CC)cc1)c1ccc(OCCN(CC)CC)cc1`, the growth was 12.3% with T-47D breast; 15.4% with MDA-MB-435 melanoma; 9.59% (active) in the assay with SW-620 colon; 30.1% with MCF7 breast; 16.7% in the assay with HCT-116 colon; 63.2% in the assay on HCC-2998 colon. The growth with KM12 colon is 33.5%.

For `O=C(N/N=C/c1ccccc1O)c1ccccc1O`, the growth with BT-549 breast is 34%; in the assay with MDA-MB-435 melanoma, 63%; in the assay with SW-620 colon, 41.4%; with MCF7 breast, 11.1%; in the assay on HCT-116 colon, 26.7%; in the assay on HCC-2998 colon, 43%. For the same compound, the growth in the assay with KM12 colon is 33.5%.

Turning to `O=C(NCCNc1nccc(-c2c(-c3cccc(O)c3)nc3sccn23)n1)c1ccccc1O`, the growth is 45.7% with BT-549 breast; 14.3% in the assay on MDA-MB-435 melanoma; 77.9% in the assay on SW-620 colon; 37% in the assay on MCF7 breast; 25.9% with HCT-116 colon; 81% in the assay on HCC-2998 colon. Also, the growth with KM12 colon is 46.7%.

On to `Clc1ccc(CN2COc3c(ccc4cccnc34)C2)cc1Cl`, for which the growth is 8.99% (active) in the assay on BT-549 breast; 12.8% in the assay on MDA-MB-435 melanoma; 18% in the assay on SW-620 colon; 12.6% in the assay on MCF7 breast; -39.1% (active) in the assay with HCT-116 colon; -25.4% (active) in the assay on HCC-2998 colon. In addition, the growth in the assay with KM12 colon is 7.75% (active).

With `COc1ccc(-c2[nH]c3ccccc3c2/C=C(\C#N)S(=O)(=O)c2ccccc2)cc1`, the growth with BT-549 breast was 80.5%; in the assay on MDA-MB-435 melanoma it was -5.59% (active); in the assay with SW-620 colon, 28.6%; with MCF7 breast it was 6.42% (active); in the assay with HCT-116 colon, 11%; in the assay with HCC-2998 colon, -29.2% (active). Further, the growth in the assay on KM12 colon was 7.51% (active).

For `Cc1ccc(-c2nc3c(N=Nc4ccc(S(N)(=O)=O)cc4)c(N)nn3c(N)c2C#N)cc1`, the growth was 56% with BT-549 breast; 52.3% with MDA-MB-435 melanoma; 28.3% in the assay with MCF7 breast; 13.7% with HCT-116 colon; 52.4% with HCC-2998 colon; 29.2% in the assay on KM12 colon.

In the case of `CC(=O)c1ccc2c(c1)C1C=CCC1[C@H](c1cc3c(cc1Br)OCO3)N2` (stereo partly drawn), the growth is 44.6% in the assay with BT-549 breast; -27.2% (active) in the assay on MDA-MB-435 melanoma; 21.2% in the assay with SW-620 colon; 14.1% in the assay with MCF7 breast; 14.9% in the assay on HCT-116 colon; 7.12% (active) in the assay on HCC-2998 colon. Moreover, the growth with KM12 colon was 17%.

In the case of `O=C(O)c1cccc(S(=O)(=O)c2ccccc2)c1`, the growth with BT-549 breast is 107%; in the assay on MDA-MB-435 melanoma, 94.2%; with SW-620 colon, 98.5%; with MCF7 breast, 90.4%; in the assay on HCT-116 colon, 109%; in the assay with HCC-2998 colon, 104%. In addition, the growth with KM12 colon is 97.4%.

For `COc1cc(/C=C2/Oc3cc4occc4c(OC)c3C2=O)ccc1OCC(=O)Nc1ccncc1`, the growth is 93.9% in the assay on BT-549 breast; 112% in the assay on MDA-MB-435 melanoma; 103% in the assay on SW-620 colon; 94.3% with MCF7 breast; 95.3% with HCT-116 colon; 110% in the assay with HCC-2998 colon. Moreover, in the assay on KM12 colon, the growth is 97.1%.

As for `CN1CCN(C(=O)/C=C/c2ccc([N+](=O)[O-])o2)CC1`, the growth in the assay on BT-549 breast was 105%; with MDA-MB-435 melanoma it was 72.7%; in the assay on SW-620 colon, 82%; in the assay on MCF7 breast it was 68.7%; with HCT-116 colon it was 81.6%; in the assay with HCC-2998 colon it was 103%. Further, in the assay on KM12 colon, the growth was 83.9%.

Turning to `Cc1cc2nc(-c3c(N)ncc(C#N)c3-c3ccc(Cl)cc3)[nH]c2cc1C`, the growth with MDA-MB-435 melanoma was 58%; in the assay on SW-620 colon, 76.6%; in the assay with MCF7 breast, 58.5%; in the assay on HCT-116 colon it was 34.8%; in the assay with HCC-2998 colon, 65.4%; with KM12 colon, 52.9%.
